Whole data set: some 16,000 sequences, median “rpm ratio (pull-down/input)” near 0.94, cut for the highest 2% near 1.7. The list comes from a sample in which the highest values are over-represented; it also holds similar and randomly drawn sequences.

Data on 46 sequences can be found in article PMC12820563, “FoxP3 forms a head-to-head dimer in vivo and stabilizes its multimerization on adjacent microsatellites”.

The assay has as its target T1, MBP-FoxP1dN (Mus musculus, UniProt P58462 326-579).
T1 sequence: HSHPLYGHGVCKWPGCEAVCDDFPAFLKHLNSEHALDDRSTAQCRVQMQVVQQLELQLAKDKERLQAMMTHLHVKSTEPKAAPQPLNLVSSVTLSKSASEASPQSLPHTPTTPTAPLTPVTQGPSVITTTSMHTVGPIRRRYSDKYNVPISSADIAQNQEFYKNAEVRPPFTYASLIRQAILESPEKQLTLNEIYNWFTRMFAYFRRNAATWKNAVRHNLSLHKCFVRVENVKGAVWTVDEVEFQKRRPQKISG
Description: PD-seq (MBP pull-down with sequencing); 20 mM Tris-HCl pH 7.5, 100 mM NaCl, 1.5 mM MgCl2, 0.4 uM protein, 0.1 uM dsDNA library, 30 min, room temperature, amylose pull-down; high values mean tight binding. The settings on record: protein: recombinant; tags: His6-MBP; chain copies: 2; dsDNA, one strand shown. A digest of the protocol: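 His6-MBP-tagged mouse FoxP3 or FoxP1 fragment lacking the N-terminus, expressed in E. coli, was mixed at 0.4 µM with 0.1 µM Klenow-filled double-stranded degenerate DNA library. Incubation was 30 min at room temperature in Tris pH 7.5 buffer with NaCl and MgCl2. Complexes were caught on amylose resin and washed three times; DNA was released with proteinase K, PCR-barcoded and Illumina-sequenced. Binding is reads-per-million enrichment, pull-down over input, with replicates pooled.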
Regarding “GATGATTGTTCTCCCAGCTGATGAATTTGGTATATCGAGTAAACAAATTTTCCTAATCTTTCTGTTCAAGCGCCATCTAC”, the binding signal is 1.23 RPM ratio (pull-down/input). Regarding “GATGATTGTTCTCCCAGCTGATGAATTGTATATATCGAGTAAACAAATTTTCCTAATCTTTCTGTTCAAGCGCCATCTAC”, the binding signal was 1.6 RPM ratio (pull-down/input). As for “GATGATTGTTCTCCCAGCTGATGAATTGGTTGTGTCGAGTAAACAAATTTTCCTAATCTTTCTGTTCAAGCGCCATCTAC”, the figure is 1.2 RPM ratio (pull-down/input); as for “GATGATTGTTCTCCCAGCTGATGAATTTTGCTTTTCGAGTAAACAAATTTTCCTAATCTTTCTGTTCAAGCGCCATCTAC”, 1.49 RPM ratio (pull-down/input). For “GATGATTGTTCTCCCAGCTGATGAATTGTTTTGGTCGAGTAAACAAATTTTCCTAATCTTTCTGTTCAAGCGCCATCTAC”, the binding signal is 2.02 RPM ratio (pull-down/input). Regarding “GATGATTGTTCTCCCAGCTGATGAATTTTTGCTTTCGAGTAAACAAATTTTCCTAATCTTTCTGTTCAAGCGCCATCTAC”, the binding signal was 1.83 RPM ratio (pull-down/input). Regarding “GATGATTGTTCTCCCAGCTGATGAATTATCTGTGTCGAGTAAACAAATTTTCCTAATCTTTCTGTTCAAGCGCCATCTAC”, the binding signal is 1.03 RPM ratio (pull-down/input). Take “GATGATTGTTCTCCCAGCTGATGAATTGTTGATTTCGAGTAAACAAATTTTCCTAATCTTTCTGTTCAAGCGCCATCTAC”: the binding signal is 2.42 RPM ratio (pull-down/input). As to “GATGATTGTTCTCCCAGCTGATGAATTATTTGTTTCGAGTAAACAAATTTTCCTAATCTTTCTGTTCAAGCGCCATCTAC”, the binding signal was 2.21 RPM ratio (pull-down/input).

On to “GATGATTGTTCTCCCAGCTGATGAATTAGAAAGTTCGAGTAAACAAATTTTCCTAATCTTTCTGTTCAAGCGCCATCTAC”, for which the binding signal is 0.938 RPM ratio (pull-down/input). Turning to “GATGATTGTTCTCCCAGCTGATGAATTCTATACGTCGAGTAAACAAATTTTCCTAATCTTTCTGTTCAAGCGCCATCTAC”, the binding signal is 0.962 RPM ratio (pull-down/input).

“GATGATTGTTCTCCCAGCTGATGAATTCATCGTGTCGAGTAAACAAATTTTCCTAATCTTTCTGTTCAAGCGCCATCTAC”: the binding signal was 0.891 RPM ratio (pull-down/input).

As to “GATGATTGTTCTCCCAGCTGATGAATTCAAAACATCGAGTAAACAAATTTTCCTAATCTTTCTGTTCAAGCGCCATCTAC”, the binding signal was 1.99 RPM ratio (pull-down/input). For the sequence “GATGATTGTTCTCCCAGCTGATGAATTACAAATGTCGAGTAAACAAATTTTCCTAATCTTTCTGTTCAAGCGCCATCTAC”, the binding signal is 1.44 RPM ratio (pull-down/input). “GATGATTGTTCTCCCAGCTGATGAATTGTGTTTATCGAGTAAACAAATTTTCCTAATCTTTCTGTTCAAGCGCCATCTAC”: the binding signal is 2.92 RPM ratio (pull-down/input). As for “GATGATTGTTCTCCCAGCTGATGAATTGCTTTTTTCGAGTAAACAAATTTTCCTAATCTTTCTGTTCAAGCGCCATCTAC”, the binding signal is 1.45 RPM ratio (pull-down/input). In the case of “GATGATTGTTCTCCCAGCTGATGAATTATCTACATCGAGTAAACAAATTTTCCTAATCTTTCTGTTCAAGCGCCATCTAC”, the binding signal is 1.12 RPM ratio (pull-down/input). As to “GATGATTGTTCTCCCAGCTGATGAATTACCGCGATCGAGTAAACAAATTTTCCTAATCTTTCTGTTCAAGCGCCATCTAC”, the binding signal is 0.929 RPM ratio (pull-down/input). “GATGATTGTTCTCCCAGCTGATGAATTTTTTGCATCGAGTAAACAAATTTTCCTAATCTTTCTGTTCAAGCGCCATCTAC”: the binding signal is 1.45 RPM ratio (pull-down/input).

Turning to “GATGATTGTTCTCCCAGCTGATGAATTGTCTCCATCGAGTAAACAAATTTTCCTAATCTTTCTGTTCAAGCGCCATCTAC”, the binding signal was 1.11 RPM ratio (pull-down/input). As for “GATGATTGTTCTCCCAGCTGATGAATTCCTTTATTCGAGTAAACAAATTTTCCTAATCTTTCTGTTCAAGCGCCATCTAC”, the figure is 0.944 RPM ratio (pull-down/input); as for “GATGATTGTTCTCCCAGCTGATGAATTATTTAAATCGAGTAAACAAATTTTCCTAATCTTTCTGTTCAAGCGCCATCTAC”, 1.24 RPM ratio (pull-down/input). Regarding “GATGATTGTTCTCCCAGCTGATGAATTCCTTCTCTCGAGTAAACAAATTTTCCTAATCTTTCTGTTCAAGCGCCATCTAC”, the binding signal was 0.736 RPM ratio (pull-down/input). As to “GATGATTGTTCTCCCAGCTGATGAATTCTCCCTCTCGAGTAAACAAATTTTCCTAATCTTTCTGTTCAAGCGCCATCTAC”, the binding signal was 0.869 RPM ratio (pull-down/input). As for “GATGATTGTTCTCCCAGCTGATGAATTACTGACCTCGAGTAAACAAATTTTCCTAATCTTTCTGTTCAAGCGCCATCTAC”, the figure is 0.91 RPM ratio (pull-down/input); as for “GATGATTGTTCTCCCAGCTGATGAATTACTAACATCGAGTAAACAAATTTTCCTAATCTTTCTGTTCAAGCGCCATCTAC”, 1.77 RPM ratio (pull-down/input); as for “GATGATTGTTCTCCCAGCTGATGAATTCGATCCGTCGAGTAAACAAATTTTCCTAATCTTTCTGTTCAAGCGCCATCTAC”, 0.886 RPM ratio (pull-down/input).

With “GATGATTGTTCTCCCAGCTGATGAATTTCCAATGTCGAGTAAACAAATTTTCCTAATCTTTCTGTTCAAGCGCCATCTAC”, the binding signal is 0.862 RPM ratio (pull-down/input). “GATGATTGTTCTCCCAGCTGATGAATTTTATAGGTCGAGTAAACAAATTTTCCTAATCTTTCTGTTCAAGCGCCATCTAC”: the binding signal was 0.796 RPM ratio (pull-down/input). Consider “GATGATTGTTCTCCCAGCTGATGAATTCTCTGGCTCGAGTAAACAAATTTTCCTAATCTTTCTGTTCAAGCGCCATCTAC”, for which the binding signal was 0.769 RPM ratio (pull-down/input). With “GATGATTGTTCTCCCAGCTGATGAATTTTAGGTGTCGAGTAAACAAATTTTCCTAATCTTTCTGTTCAAGCGCCATCTAC”, the binding signal is 0.902 RPM ratio (pull-down/input). For “GATGATTGTTCTCCCAGCTGATGAATTTGTTTCTTCGAGTAAACAAATTTTCCTAATCTTTCTGTTCAAGCGCCATCTAC”, the binding signal was 1.7 RPM ratio (pull-down/input). As to “GATGATTGTTCTCCCAGCTGATGAATTATTGCTATCGAGTAAACAAATTTTCCTAATCTTTCTGTTCAAGCGCCATCTAC”, the binding signal was 1.3 RPM ratio (pull-down/input). On to “GATGATTGTTCTCCCAGCTGATGAATTTATTTGATCGAGTAAACAAATTTTCCTAATCTTTCTGTTCAAGCGCCATCTAC”, for which the binding signal is 1.2 RPM ratio (pull-down/input). As to “GATGATTGTTCTCCCAGCTGATGAATTATAACCCTCGAGTAAACAAATTTTCCTAATCTTTCTGTTCAAGCGCCATCTAC”, the binding signal is 0.997 RPM ratio (pull-down/input).

As to “GATGATTGTTCTCCCAGCTGATGAATTGTGTACATCGAGTAAACAAATTTTCCTAATCTTTCTGTTCAAGCGCCATCTAC”, the binding signal was 2 RPM ratio (pull-down/input). As for “GATGATTGTTCTCCCAGCTGATGAATTGTCAACTTCGAGTAAACAAATTTTCCTAATCTTTCTGTTCAAGCGCCATCTAC”, the figure is 1.31 RPM ratio (pull-down/input); as for “GATGATTGTTCTCCCAGCTGATGAATTATATTGTTCGAGTAAACAAATTTTCCTAATCTTTCTGTTCAAGCGCCATCTAC”, 2.08 RPM ratio (pull-down/input). In the case of “GATGATTGTTCTCCCAGCTGATGAATTTCTGTTTTCGAGTAAACAAATTTTCCTAATCTTTCTGTTCAAGCGCCATCTAC”, the binding signal is 2.32 RPM ratio (pull-down/input). As to “GATGATTGTTCTCCCAGCTGATGAATTCGCAAATTCGAGTAAACAAATTTTCCTAATCTTTCTGTTCAAGCGCCATCTAC”, the binding signal was 0.933 RPM ratio (pull-down/input).

For “GATGATTGTTCTCCCAGCTGATGAATTTTGTATTTCGAGTAAACAAATTTTCCTAATCTTTCTGTTCAAGCGCCATCTAC”, the binding signal was 1.42 RPM ratio (pull-down/input). Turning to “GATGATTGTTCTCCCAGCTGATGAATTAGATCGGTCGAGTAAACAAATTTTCCTAATCTTTCTGTTCAAGCGCCATCTAC”, the binding signal is 0.789 RPM ratio (pull-down/input). Regarding “GATGATTGTTCTCCCAGCTGATGAATTAATCAACTCGAGTAAACAAATTTTCCTAATCTTTCTGTTCAAGCGCCATCTAC”, the binding signal is 1.1 RPM ratio (pull-down/input).

For “GATGATTGTTCTCCCAGCTGATGAATTATTAATGTCGAGTAAACAAATTTTCCTAATCTTTCTGTTCAAGCGCCATCTAC”, the binding signal is 1.35 RPM ratio (pull-down/input). As for “GATGATTGTTCTCCCAGCTGATGAATTTCGCAAGTCGAGTAAACAAATTTTCCTAATCTTTCTGTTCAAGCGCCATCTAC”, the binding signal was 0.831 RPM ratio (pull-down/input). Regarding “GATGATTGTTCTCCCAGCTGATGAATTACGTAAGTCGAGTAAACAAATTTTCCTAATCTTTCTGTTCAAGCGCCATCTAC”, the binding signal was 1.14 RPM ratio (pull-down/input).
